Test results reported in article PMC7862700, “An all-to-all approach to the identification of sequence-specific readers for epigenetic DNA modifications on cytosine”.

Assays:
Assay in all cases: DAPPL (digital affinity profiling via proximity ligation, sequencing); 10 mM Tris-HCl pH 7.5, 50 mM NaCl, 1 mM DTT, 4% glycerol, room temperature, 30 min; GST-TFs on glutathione beads, 16-mer random dsDNA library, 0.1% formaldehyde crosslink after washing; high values mean tight binding
FLI1 = molecular target: T1, FLI1 (Homo sapiens, UniProt Q01543 1-452); conditions: protein: recombinant; tags: N-terminal GST; dsDNA, one strand shown
T1 sequence: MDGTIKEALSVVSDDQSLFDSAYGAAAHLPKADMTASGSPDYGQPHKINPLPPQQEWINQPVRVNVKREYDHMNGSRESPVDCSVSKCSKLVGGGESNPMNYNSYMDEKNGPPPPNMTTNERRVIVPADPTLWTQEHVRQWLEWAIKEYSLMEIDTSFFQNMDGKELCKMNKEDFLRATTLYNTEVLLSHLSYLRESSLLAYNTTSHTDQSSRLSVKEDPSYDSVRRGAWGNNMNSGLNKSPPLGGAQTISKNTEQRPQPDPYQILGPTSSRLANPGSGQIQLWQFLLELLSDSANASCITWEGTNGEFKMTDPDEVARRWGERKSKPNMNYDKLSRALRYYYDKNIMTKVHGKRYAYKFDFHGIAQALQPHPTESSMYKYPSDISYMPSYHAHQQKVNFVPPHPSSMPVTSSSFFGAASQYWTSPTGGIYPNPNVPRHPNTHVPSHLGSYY
Procedure, shortened: (§1)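 In yeast, human transcription factors were expressed with a GST fusion, then pulled down on glutathione beads and given DNA barcodes. Pooled with a tag-only sample, they were exposed to 200 nmole of a 16-mer random double-stranded DNA library (Tris/NaCl/DTT/glycerol buffer, room temperature, 30 min), washed, crosslinked with 0.1% formaldehyde, proximity-ligated using BsaI/T4 ligase for 1 h at 37 °C, PCR-amplified and read on an Illumina NextSeq500. Each hexamer's frequency of reads for a factor, divided by the matching frequency for the tag-only sample, gives the binding signal.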

ELK1 = molecular target: T2, ELK1 (Homo sapiens, UniProt P19419 1-428); conditions: protein: recombinant; tags: N-terminal GST; dsDNA, one strand shown
T2 sequence: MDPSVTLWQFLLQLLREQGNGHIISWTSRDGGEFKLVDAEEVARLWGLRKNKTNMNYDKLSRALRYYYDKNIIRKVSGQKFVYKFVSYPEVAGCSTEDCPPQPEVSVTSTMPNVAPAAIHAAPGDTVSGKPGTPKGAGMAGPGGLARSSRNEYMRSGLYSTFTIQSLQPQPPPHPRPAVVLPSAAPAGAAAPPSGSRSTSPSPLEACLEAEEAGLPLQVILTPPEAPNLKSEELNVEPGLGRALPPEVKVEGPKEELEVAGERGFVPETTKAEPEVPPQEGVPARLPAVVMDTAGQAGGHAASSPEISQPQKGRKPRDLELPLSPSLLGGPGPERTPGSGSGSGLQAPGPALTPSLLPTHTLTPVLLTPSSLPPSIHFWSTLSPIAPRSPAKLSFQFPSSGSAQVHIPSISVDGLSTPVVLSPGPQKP
Procedure, shortened: as §1

GABPA = molecular target: T3, GABPA (Homo sapiens, UniProt Q06546 1-454); conditions: protein: recombinant; tags: N-terminal GST; dsDNA, one strand shown
T3 sequence: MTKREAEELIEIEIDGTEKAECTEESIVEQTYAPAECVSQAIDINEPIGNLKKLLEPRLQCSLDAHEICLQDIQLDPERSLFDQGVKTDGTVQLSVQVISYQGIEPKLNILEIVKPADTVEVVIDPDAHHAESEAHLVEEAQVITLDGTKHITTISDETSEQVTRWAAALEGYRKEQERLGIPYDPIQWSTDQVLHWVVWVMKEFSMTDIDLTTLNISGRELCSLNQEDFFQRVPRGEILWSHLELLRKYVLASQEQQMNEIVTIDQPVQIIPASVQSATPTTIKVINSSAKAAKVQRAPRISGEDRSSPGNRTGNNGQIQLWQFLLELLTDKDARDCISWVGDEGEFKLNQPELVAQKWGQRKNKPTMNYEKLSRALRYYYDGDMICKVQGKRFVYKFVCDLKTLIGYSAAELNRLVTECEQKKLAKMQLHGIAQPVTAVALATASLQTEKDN
Procedure, shortened: as §1

ERG = molecular target: T4, ERG (Homo sapiens, UniProt P11308 1-479); conditions: protein: recombinant; tags: N-terminal GST; dsDNA, one strand shown
T4 sequence: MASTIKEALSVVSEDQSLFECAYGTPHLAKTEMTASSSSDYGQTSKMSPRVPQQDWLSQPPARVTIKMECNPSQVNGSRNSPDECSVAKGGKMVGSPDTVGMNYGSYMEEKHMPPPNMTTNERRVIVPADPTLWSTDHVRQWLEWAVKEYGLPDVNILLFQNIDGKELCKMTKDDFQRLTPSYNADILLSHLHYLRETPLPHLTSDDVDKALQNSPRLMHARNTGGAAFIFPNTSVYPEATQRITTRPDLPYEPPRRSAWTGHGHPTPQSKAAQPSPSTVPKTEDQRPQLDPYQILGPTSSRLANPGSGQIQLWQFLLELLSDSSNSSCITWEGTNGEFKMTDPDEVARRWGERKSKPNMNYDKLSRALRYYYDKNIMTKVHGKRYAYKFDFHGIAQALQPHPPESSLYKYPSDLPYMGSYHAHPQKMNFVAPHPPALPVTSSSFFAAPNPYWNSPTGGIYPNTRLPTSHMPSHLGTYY
Procedure, shortened: as §1

ELF1 = ELF1 (Homo sapiens, UniProt P32519 1-619); conditions: protein: recombinant; tags: N-terminal GST; dsDNA, one strand shown
Procedure, shortened: as §1

EHF = molecular target: T5, EHF (Homo sapiens, UniProt Q9NZC4 1-300); conditions: protein: recombinant; tags: N-terminal GST; dsDNA, one strand shown
T5 sequence: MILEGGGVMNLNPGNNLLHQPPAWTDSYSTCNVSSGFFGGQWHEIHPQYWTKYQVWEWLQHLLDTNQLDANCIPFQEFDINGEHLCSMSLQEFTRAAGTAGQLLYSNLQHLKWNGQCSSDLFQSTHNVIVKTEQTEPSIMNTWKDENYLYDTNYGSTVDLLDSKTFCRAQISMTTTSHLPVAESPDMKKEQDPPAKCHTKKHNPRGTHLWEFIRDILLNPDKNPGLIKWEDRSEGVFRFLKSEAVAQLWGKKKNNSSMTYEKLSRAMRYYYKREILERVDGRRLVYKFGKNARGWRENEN
Procedure, shortened: as §1

SPI1 = SPI1 (Homo sapiens, UniProt P17947 1-270); conditions: protein: recombinant; tags: N-terminal GST; dsDNA, one strand shown
Procedure, shortened: as §1

SPIB = SPIB (Homo sapiens, UniProt Q01892 1-262); conditions: protein: recombinant; tags: N-terminal GST; dsDNA, one strand shown
Procedure, shortened: as §1

ELK3 = molecular target: T6, ELK3 (Homo sapiens, UniProt P41970 1-407); conditions: protein: recombinant; tags: N-terminal GST; dsDNA, one strand shown
T6 sequence: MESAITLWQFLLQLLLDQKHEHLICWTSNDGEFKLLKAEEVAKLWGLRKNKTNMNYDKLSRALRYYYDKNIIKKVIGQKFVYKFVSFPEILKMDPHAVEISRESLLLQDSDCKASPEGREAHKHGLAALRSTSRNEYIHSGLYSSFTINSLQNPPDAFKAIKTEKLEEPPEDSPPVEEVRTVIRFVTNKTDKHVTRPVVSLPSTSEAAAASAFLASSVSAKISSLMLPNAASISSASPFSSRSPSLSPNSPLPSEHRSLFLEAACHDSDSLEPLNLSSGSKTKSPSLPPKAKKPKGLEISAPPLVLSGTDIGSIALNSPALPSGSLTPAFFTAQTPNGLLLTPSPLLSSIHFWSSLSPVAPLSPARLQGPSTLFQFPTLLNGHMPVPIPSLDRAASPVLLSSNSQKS
Procedure, shortened: as §1

FEV = molecular target: T7, FEV (Homo sapiens, UniProt Q99581 1-238); conditions: protein: recombinant; tags: N-terminal GST; dsDNA, one strand shown
T7 sequence: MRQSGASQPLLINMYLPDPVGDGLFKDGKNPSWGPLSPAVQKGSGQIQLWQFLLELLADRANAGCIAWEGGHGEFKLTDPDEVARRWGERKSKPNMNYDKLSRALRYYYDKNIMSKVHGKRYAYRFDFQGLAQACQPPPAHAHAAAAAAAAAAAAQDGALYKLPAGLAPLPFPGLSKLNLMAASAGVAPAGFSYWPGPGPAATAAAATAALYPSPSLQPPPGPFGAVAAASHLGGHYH
Procedure, shortened: as §1

ETV5 = ETV5 (Homo sapiens, UniProt P41161 1-510); conditions: protein: recombinant; tags: N-terminal GST; dsDNA, one strand shown
Procedure, shortened: as §1

HSF1 = HSF1 (Homo sapiens, UniProt Q00613 1-529); conditions: protein: recombinant; tags: N-terminal GST; chain copies: 3; dsDNA, one strand shown
Procedure, shortened: as §1

SPIC = molecular target: T8, SPIC (Homo sapiens, UniProt Q8N5J4 1-248); conditions: protein: recombinant; tags: N-terminal GST; dsDNA, one strand shown
T8 sequence: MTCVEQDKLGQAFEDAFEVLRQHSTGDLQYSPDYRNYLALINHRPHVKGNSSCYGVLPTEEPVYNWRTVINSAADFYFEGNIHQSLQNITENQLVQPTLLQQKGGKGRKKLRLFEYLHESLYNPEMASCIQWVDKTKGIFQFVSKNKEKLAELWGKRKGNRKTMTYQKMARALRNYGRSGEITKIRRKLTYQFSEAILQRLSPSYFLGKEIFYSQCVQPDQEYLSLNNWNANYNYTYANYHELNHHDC
Procedure, shortened: as §1

ELF4 = ELF4 (Homo sapiens, UniProt Q99607 1-663); conditions: protein: recombinant; tags: N-terminal GST; dsDNA, one strand shown
Procedure, shortened: as §1

ELK4 = molecular target: T9, ELK4 (Homo sapiens, UniProt P28324-2 1-405); conditions: protein: recombinant; tags: N-terminal GST; dsDNA, one strand shown
T9 sequence: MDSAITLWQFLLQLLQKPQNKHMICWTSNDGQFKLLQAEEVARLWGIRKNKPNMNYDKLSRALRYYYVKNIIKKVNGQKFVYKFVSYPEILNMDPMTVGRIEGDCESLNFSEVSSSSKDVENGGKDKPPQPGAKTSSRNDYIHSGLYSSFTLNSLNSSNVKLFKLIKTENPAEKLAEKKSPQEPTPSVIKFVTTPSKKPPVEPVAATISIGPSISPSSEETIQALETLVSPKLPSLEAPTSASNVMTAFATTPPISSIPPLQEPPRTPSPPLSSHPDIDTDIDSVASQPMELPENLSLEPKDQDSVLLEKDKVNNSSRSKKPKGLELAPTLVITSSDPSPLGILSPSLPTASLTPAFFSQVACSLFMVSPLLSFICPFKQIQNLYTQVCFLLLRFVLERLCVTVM
Procedure, shortened: as §1

ETV2 = molecular target: T10, ETV2 (Homo sapiens, UniProt O00321 1-342); conditions: protein: recombinant; tags: N-terminal GST; dsDNA, one strand shown
T10 sequence: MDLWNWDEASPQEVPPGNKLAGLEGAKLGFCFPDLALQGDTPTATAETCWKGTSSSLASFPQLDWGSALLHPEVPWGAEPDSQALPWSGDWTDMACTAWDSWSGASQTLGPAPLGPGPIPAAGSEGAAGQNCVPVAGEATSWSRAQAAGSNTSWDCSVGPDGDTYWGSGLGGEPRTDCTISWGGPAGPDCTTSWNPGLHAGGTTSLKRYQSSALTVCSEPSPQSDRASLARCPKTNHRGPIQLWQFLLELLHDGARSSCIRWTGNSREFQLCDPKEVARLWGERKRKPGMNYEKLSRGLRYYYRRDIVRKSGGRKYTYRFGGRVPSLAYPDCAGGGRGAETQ
Procedure, shortened: as §1

ELF3 = molecular target: T11, ELF3 (Homo sapiens, UniProt P78545 1-371); conditions: protein: recombinant; tags: N-terminal GST; dsDNA, one strand shown
T11 sequence: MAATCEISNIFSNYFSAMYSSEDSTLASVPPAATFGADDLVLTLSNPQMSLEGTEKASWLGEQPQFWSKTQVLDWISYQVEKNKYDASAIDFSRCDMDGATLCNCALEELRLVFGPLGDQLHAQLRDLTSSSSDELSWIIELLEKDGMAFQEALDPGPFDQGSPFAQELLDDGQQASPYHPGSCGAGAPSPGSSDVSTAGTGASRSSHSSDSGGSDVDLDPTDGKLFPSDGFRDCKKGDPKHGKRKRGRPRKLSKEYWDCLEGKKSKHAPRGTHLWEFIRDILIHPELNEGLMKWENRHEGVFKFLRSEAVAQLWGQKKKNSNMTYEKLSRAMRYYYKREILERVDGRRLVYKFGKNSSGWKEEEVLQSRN
Procedure, shortened: as §1

ETV1 = ETV1 (Homo sapiens, UniProt P50549 1-477); conditions: protein: recombinant; tags: N-terminal GST; dsDNA, one strand shown
Procedure, shortened: as §1

Sequence of ELF4 (Q99607 whole entry): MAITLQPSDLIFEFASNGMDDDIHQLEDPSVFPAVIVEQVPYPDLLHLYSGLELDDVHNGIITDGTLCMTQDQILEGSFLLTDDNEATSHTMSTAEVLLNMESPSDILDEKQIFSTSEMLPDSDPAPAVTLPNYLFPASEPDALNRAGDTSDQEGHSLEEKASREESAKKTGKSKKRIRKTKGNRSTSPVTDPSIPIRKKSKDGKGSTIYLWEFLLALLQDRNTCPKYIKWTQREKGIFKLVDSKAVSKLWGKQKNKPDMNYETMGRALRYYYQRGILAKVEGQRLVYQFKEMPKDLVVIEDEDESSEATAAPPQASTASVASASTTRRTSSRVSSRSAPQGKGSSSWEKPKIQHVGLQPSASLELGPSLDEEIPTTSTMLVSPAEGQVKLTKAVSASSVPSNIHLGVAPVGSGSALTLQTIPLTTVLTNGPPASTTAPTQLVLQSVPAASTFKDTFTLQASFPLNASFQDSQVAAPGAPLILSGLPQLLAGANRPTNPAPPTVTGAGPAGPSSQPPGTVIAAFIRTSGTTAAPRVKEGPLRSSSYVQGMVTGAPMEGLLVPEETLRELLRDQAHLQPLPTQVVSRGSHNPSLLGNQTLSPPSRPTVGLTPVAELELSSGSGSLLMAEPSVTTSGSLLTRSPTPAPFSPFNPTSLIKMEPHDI
Sequence of ETV1 (P50549 whole entry): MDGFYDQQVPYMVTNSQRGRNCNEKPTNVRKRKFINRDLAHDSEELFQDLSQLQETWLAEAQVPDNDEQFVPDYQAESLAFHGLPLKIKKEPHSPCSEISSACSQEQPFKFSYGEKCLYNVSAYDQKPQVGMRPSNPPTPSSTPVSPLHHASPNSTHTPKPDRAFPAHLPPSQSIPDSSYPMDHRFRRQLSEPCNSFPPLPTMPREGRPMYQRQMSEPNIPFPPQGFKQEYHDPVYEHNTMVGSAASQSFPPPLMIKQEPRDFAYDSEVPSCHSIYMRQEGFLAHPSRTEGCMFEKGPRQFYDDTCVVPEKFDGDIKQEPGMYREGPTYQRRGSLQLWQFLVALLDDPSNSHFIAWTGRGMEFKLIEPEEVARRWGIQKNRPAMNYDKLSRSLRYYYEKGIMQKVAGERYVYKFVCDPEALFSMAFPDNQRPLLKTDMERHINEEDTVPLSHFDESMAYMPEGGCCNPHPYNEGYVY
Sequence of SPIB (Q01892 whole entry): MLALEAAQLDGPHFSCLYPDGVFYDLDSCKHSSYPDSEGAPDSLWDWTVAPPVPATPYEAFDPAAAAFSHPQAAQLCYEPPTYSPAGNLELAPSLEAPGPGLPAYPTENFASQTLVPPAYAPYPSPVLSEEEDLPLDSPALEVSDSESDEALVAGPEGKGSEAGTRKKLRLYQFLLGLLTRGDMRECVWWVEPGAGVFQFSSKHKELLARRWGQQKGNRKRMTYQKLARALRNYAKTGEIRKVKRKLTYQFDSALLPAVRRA
Sequence of ELF1 (P32519 whole entry): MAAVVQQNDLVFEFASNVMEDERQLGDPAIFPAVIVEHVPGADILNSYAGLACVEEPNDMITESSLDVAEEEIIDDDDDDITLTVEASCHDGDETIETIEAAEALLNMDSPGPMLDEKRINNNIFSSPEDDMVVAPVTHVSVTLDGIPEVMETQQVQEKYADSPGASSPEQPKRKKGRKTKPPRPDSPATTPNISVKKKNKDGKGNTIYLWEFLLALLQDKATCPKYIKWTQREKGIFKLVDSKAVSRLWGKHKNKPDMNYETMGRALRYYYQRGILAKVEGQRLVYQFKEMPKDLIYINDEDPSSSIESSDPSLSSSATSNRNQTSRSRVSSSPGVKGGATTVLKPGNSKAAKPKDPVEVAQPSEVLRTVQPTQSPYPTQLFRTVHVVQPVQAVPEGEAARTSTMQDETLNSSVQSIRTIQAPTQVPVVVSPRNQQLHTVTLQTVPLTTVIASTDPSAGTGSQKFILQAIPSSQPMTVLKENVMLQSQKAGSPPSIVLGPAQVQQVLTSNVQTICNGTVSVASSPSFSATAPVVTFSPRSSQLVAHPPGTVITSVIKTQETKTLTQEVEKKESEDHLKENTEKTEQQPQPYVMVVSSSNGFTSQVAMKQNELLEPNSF
Sequence of ETV5 (P41161 whole entry): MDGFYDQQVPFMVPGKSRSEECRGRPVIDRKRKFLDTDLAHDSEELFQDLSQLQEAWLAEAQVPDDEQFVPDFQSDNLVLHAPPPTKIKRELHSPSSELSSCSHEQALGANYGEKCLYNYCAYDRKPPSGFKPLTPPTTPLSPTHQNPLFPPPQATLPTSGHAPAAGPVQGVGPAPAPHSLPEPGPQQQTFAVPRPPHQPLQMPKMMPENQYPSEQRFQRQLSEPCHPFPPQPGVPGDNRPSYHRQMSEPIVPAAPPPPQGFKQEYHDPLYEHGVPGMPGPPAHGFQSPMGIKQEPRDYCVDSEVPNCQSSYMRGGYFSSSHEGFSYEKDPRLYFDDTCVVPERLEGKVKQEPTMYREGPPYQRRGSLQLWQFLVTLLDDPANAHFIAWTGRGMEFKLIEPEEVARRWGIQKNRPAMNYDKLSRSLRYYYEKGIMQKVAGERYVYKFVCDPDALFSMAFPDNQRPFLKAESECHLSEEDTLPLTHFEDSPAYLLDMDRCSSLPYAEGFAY
Sequence of HSF1 (Q00613 whole entry): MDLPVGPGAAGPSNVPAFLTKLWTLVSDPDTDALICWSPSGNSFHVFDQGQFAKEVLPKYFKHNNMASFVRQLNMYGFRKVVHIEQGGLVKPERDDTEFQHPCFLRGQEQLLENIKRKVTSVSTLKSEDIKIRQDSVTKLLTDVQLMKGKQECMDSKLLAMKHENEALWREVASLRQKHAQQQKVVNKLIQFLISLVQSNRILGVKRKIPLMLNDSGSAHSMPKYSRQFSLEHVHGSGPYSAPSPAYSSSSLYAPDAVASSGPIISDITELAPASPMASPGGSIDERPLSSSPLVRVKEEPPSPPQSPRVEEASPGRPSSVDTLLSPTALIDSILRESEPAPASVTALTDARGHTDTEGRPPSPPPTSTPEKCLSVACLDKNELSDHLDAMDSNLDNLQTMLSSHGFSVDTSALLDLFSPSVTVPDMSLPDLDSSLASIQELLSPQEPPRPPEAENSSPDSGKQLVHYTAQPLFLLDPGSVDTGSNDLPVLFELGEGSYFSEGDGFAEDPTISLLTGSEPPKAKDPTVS

Sequence: AACACG
- binding signal (FLI1): 1.26 fold enrichment (6-mer frequency, TF over GST control)
- binding signal (ELK1): 1.23 fold enrichment (6-mer frequency, TF over GST control)
- binding signal (GABPA): 1.1 fold enrichment (6-mer frequency, TF over GST control)
- binding signal (ERG): 1.22 fold enrichment (6-mer frequency, TF over GST control)
- binding signal (ELF1): 1.18 fold enrichment (6-mer frequency, TF over GST control)
- binding signal (EHF): 1.14 fold enrichment (6-mer frequency, TF over GST control)
- binding signal (SPI1): 1.17 fold enrichment (6-mer frequency, TF over GST control)
- binding signal (SPIB): 1.13 fold enrichment (6-mer frequency, TF over GST control)
- binding signal (ELK3): 1.16 fold enrichment (6-mer frequency, TF over GST control)
- binding signal (FEV): 1.19 fold enrichment (6-mer frequency, TF over GST control)
- binding signal (ETV5): 1.25 fold enrichment (6-mer frequency, TF over GST control)
- binding signal (HSF1): 1.02 fold enrichment (6-mer frequency, TF over GST control)
- binding signal (SPIC): 1.33 fold enrichment (6-mer frequency, TF over GST control)
- binding signal (ELF4): 1.24 fold enrichment (6-mer frequency, TF over GST control)
- binding signal (ELK4): 1.22 fold enrichment (6-mer frequency, TF over GST control)
- binding signal (ETV2): 1.07 fold enrichment (6-mer frequency, TF over GST control)
- binding signal (ELF3): 1.19 fold enrichment (6-mer frequency, TF over GST control)
- binding signal (ETV1): 1.24 fold enrichment (6-mer frequency, TF over GST control)
